# According to article PMC9911399, “Two distinct binding modes provide the RNA-binding protein RbFox with extraordinary sequence specificity”:
# Substitutions are numbered along the chain they refer to; changes in the protein carry UniProt numbers. Whole data set: some 16,000 sequences, median “ka relative to ugcaugu” near 0.0091, cut for the highest 2% near 0.032. The full list was thinned out, with the highest values kept by preference.
# T1: RBFOX1 RRM (Homo sapiens, UniProt Q9NWB1 109-208)
# T1 sequence: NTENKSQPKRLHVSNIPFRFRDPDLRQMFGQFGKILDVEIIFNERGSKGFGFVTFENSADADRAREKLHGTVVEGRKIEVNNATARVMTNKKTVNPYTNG
# B1: CCGCACU (DNA:RNA)
# RNA: GGGAGACCGGAAUUCAGAUUGUCCCCGCACUUUAAAUCCCGUCGUAGCCACCA
# DNA 1: CAATCTGAATTCCGGTCTCCC
# DNA 2: TGGTGGCTACGACGGGATT
# B2: CGCCCCU (DNA:RNA)
# RNA: B1 RNA with C26G, G27C, A29C
# DNA 1: CAATCTGAATTCCGGTCTCCC
# DNA 2: TGGTGGCTACGACGGGATT
# B3: UUCUAAG (DNA:RNA)
# RNA: B1 RNA with C25U, C26U, G27C, C28U, C30A, U31G
# DNA 1: CAATCTGAATTCCGGTCTCCC
# DNA 2: TGGTGGCTACGACGGGATT
# B4: GGUGUGG (DNA:RNA)
# RNA: GGGAGACCGGAAUUCAGAUUGUCCGGUGUGGUUAAAUCCCGUCGUAGCCACCA
# DNA 1: CAATCTGAATTCCGGTCTCCC
# DNA 2: TGGTGGCTACGACGGGATT
# B5: AUUAACU (DNA:RNA)
# RNA: B1 RNA with C25A, C26U, G27U, C28A
# DNA 1: CAATCTGAATTCCGGTCTCCC
# DNA 2: TGGTGGCTACGACGGGATT
# B6: GUUCCAG (DNA:RNA)
# RNA: B4 RNA with G26U, G28C, U29C, G30A
# DNA 1: CAATCTGAATTCCGGTCTCCC
# DNA 2: TGGTGGCTACGACGGGATT
# B7: UAUCCAA (DNA:RNA)
# RNA: B1 RNA with C25U, C26A, G27U, A29C, C30A, U31A
# DNA 1: CAATCTGAATTCCGGTCTCCC
# DNA 2: TGGTGGCTACGACGGGATT
# B8: CCACCGU (DNA:RNA)
# RNA: B1 RNA with G27A, A29C, C30G
# DNA 1: CAATCTGAATTCCGGTCTCCC
# DNA 2: TGGTGGCTACGACGGGATT
# B9: GUAAUAU (DNA:RNA)
# RNA: B4 RNA with G26U, U27A, G28A, G30A, G31U
# DNA 1: CAATCTGAATTCCGGTCTCCC
# DNA 2: TGGTGGCTACGACGGGATT
# B10: UGUUGCG (DNA:RNA)
# RNA: B4 RNA with G25U, G28U, U29G, G30C
# DNA 1: CAATCTGAATTCCGGTCTCCC
# DNA 2: TGGTGGCTACGACGGGATT
# B11: CGUUGCG (DNA:RNA)
# RNA: B4 RNA with G25C, G28U, U29G, G30C
# DNA 1: CAATCTGAATTCCGGTCTCCC
# DNA 2: TGGTGGCTACGACGGGATT
# B12: UGCGUUG (DNA:RNA)
# RNA: B4 RNA with G25U, U27C, G30U
# DNA 1: CAATCTGAATTCCGGTCTCCC
# DNA 2: TGGTGGCTACGACGGGATT
# B13: AAUGGAA (DNA:RNA)
# RNA: B4 RNA with G25A, G26A, U29G, G30A, G31A
# DNA 1: CAATCTGAATTCCGGTCTCCC
# DNA 2: TGGTGGCTACGACGGGATT
# B14: GUGCUCG (DNA:RNA)
# RNA: B1 RNA with C25G, C26U, A29U, U31G
# DNA 1: CAATCTGAATTCCGGTCTCCC
# DNA 2: TGGTGGCTACGACGGGATT
# B15: CGUGCUC (DNA:RNA)
# RNA: B4 RNA with G25C, U29C, G30U, G31C
# DNA 1: CAATCTGAATTCCGGTCTCCC
# DNA 2: TGGTGGCTACGACGGGATT
# B16: UGCUCCC (DNA:RNA)
# RNA: B1 RNA with C25U, C26G, G27C, C28U, A29C, U31C
# DNA 1: CAATCTGAATTCCGGTCTCCC
# DNA 2: TGGTGGCTACGACGGGATT
# B17: GUGCUCC (DNA:RNA)
# RNA: B1 RNA with C25G, C26U, A29U, U31C
# DNA 1: CAATCTGAATTCCGGTCTCCC
# DNA 2: TGGTGGCTACGACGGGATT
# B18: GUGCUCU (DNA:RNA)
# RNA: B1 RNA with C25G, C26U, A29U
# DNA 1: CAATCTGAATTCCGGTCTCCC
# DNA 2: TGGTGGCTACGACGGGATT
# B19: UGGCUCG (DNA:RNA)
# RNA: B1 RNA with C25U, C26G, A29U, U31G
# DNA 1: CAATCTGAATTCCGGTCTCCC
# DNA 2: TGGTGGCTACGACGGGATT
# B20: UGGCUCC (DNA:RNA)
# RNA: B1 RNA with C25U, C26G, A29U, U31C
# DNA 1: CAATCTGAATTCCGGTCTCCC
# DNA 2: TGGTGGCTACGACGGGATT
# B21: UGCUCCG (DNA:RNA)
# RNA: B4 RNA with G25U, U27C, G28U, U29C, G30C
# DNA 1: CAATCTGAATTCCGGTCTCCC
# DNA 2: TGGTGGCTACGACGGGATT
# B22: UGGCCCG (DNA:RNA)
# RNA: B1 RNA with C25U, C26G, A29C, U31G
# DNA 1: CAATCTGAATTCCGGTCTCCC
# DNA 2: TGGTGGCTACGACGGGATT
# B23: CGCUACC (DNA:RNA)
# RNA: B1 RNA with C26G, G27C, C28U, U31C
# DNA 1: CAATCTGAATTCCGGTCTCCC
# DNA 2: TGGTGGCTACGACGGGATT
# B24: AGAGCCU (DNA:RNA)
# RNA: B1 RNA with C25A, C26G, G27A, C28G, A29C
# DNA 1: CAATCTGAATTCCGGTCTCCC
# DNA 2: TGGTGGCTACGACGGGATT
# B25: UAUGCGC (DNA:RNA)
# RNA: B4 RNA with G25U, G26A, U29C, G31C
# DNA 1: CAATCTGAATTCCGGTCTCCC
# DNA 2: TGGTGGCTACGACGGGATT
# B26: CUUCGUU (DNA:RNA)
# RNA: B1 RNA with C26U, G27U, A29G, C30U
# DNA 1: CAATCTGAATTCCGGTCTCCC
# DNA 2: TGGTGGCTACGACGGGATT
# B27: UCCGGCC (DNA:RNA)
# RNA: B1 RNA with C25U, G27C, C28G, A29G, U31C
# DNA 1: CAATCTGAATTCCGGTCTCCC
# DNA 2: TGGTGGCTACGACGGGATT
# B28: UUACUUG (DNA:RNA)
# RNA: B4 RNA with G25U, G26U, U27A, G28C, G30U
# DNA 1: CAATCTGAATTCCGGTCTCCC
# DNA 2: TGGTGGCTACGACGGGATT
# B29: GAGUGAG (DNA:RNA)
# RNA: B4 RNA with G26A, U27G, G28U, U29G, G30A
# DNA 1: CAATCTGAATTCCGGTCTCCC
# DNA 2: TGGTGGCTACGACGGGATT
# B30: CAGGUUU (DNA:RNA)
# RNA: B1 RNA with C26A, C28G, A29U, C30U
# DNA 1: CAATCTGAATTCCGGTCTCCC
# DNA 2: TGGTGGCTACGACGGGATT
# B31: CGCCAGG (DNA:RNA)
# RNA: B1 RNA with C26G, G27C, C30G, U31G
# DNA 1: CAATCTGAATTCCGGTCTCCC
# DNA 2: TGGTGGCTACGACGGGATT
# Biological target: T1, RBFOX1 RRM
# Experiment: EMSA; HiTS-Eq, 1 nM pool, 10 min; buffer printed only for the single-RNA assays: 10 mM Tris pH 7.5, 150 mM NaCl, 3.4 mM EDTA, 0.001% NP-40, 30 C
# Settings: tags: His6 N-terminal (pET28a); label: 5' 32P
# Procedure, shortened: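 These values rest on relative association constants, computed from read-count changes of each RNA species versus the control reaction and normalised to the cognate motif. Reads came from free RNA recovered by 8% native PAGE after purified RbFox RRM (wild type or mutant) at increasing concentrations was equilibrated for 10 min in 50 µL with 1 nM of a 5′-radiolabelled pool with 7 randomized nucleotides and DNA-annealed flanks.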
row,Binder,binding signal
1,B1,0.00621 KA relative to UGCAUGU
2,B2,0.00718 KA relative to UGCAUGU
3,B3,0.00998 KA relative to UGCAUGU
4,B4,0.0188 KA relative to UGCAUGU
5,B5,0.00102 KA relative to UGCAUGU
6,B6,0.0134 KA relative to UGCAUGU
7,B7,0.00131 KA relative to UGCAUGU
8,B8,0.0012 KA relative to UGCAUGU
9,B9,0.00279 KA relative to UGCAUGU
10,B10,0.0326 KA relative to UGCAUGU
11,B11,0.0173 KA relative to UGCAUGU
12,B12,0.0296 KA relative to UGCAUGU
13,B13,0.00264 KA relative to UGCAUGU
14,B14,0.0432 KA relative to UGCAUGU
15,B15,0.0133 KA relative to UGCAUGU
16,B16,0.00242 KA relative to UGCAUGU

row,Binder,binding signal
1,B17,0.0357 KA relative to UGCAUGU
2,B18,0.0226 KA relative to UGCAUGU
3,B19,0.0396 KA relative to UGCAUGU
4,B20,0.00985 KA relative to UGCAUGU
5,B21,0.0132 KA relative to UGCAUGU
6,B22,0.0217 KA relative to UGCAUGU
7,B23,0.00834 KA relative to UGCAUGU
8,B24,0.00804 KA relative to UGCAUGU
9,B25,0.0181 KA relative to UGCAUGU
10,B26,0.0135 KA relative to UGCAUGU
11,B27,0.00966 KA relative to UGCAUGU
12,B28,0.0182 KA relative to UGCAUGU
13,B29,0.0102 KA relative to UGCAUGU
14,B30,0.0116 KA relative to UGCAUGU
15,B31,0.0105 KA relative to UGCAUGU
